Reference: PubChem BioAssay AID1159580 (chemical genetic matrix, 2015)
Where “and” joins values, the source holds several entries; their conditions need not be identical. Identical values can stand only once. Out of some 5,500 compounds screened, about 2,000 (36%) were called active. Not shown: some 18% with an inconclusive outcome. Rule as the data show it: active = normalized growth mostly below about 0.91 (no sharp cut-off); inconclusive = no clear call, values can overlap the other calls; inactive = mostly above about 0.92. The list shows a part of the results.

Assay: chemical genetic growth profiling, strain panel (AID 1159580);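 also: tested at 20 µM; growth read once vehicle control cultures reached saturation at 30 °C; 1 = growth at the plate median or of vehicle wells; lower values mean less growth of the strain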
Conditions: S. cerevisiae deletion strains, growth OD

Measured: normalized growth

COc1ccc2c(c1)OC[C@@H](Cc1ccc(OC)c(OC)c1)[C@H]2O
inactive: locus YAL013W, strain DEP1, active compounds read low 0.986 | locus YAL021C, strain ccr4, active compounds read low 0.993 | locus YAL026C, strain drs2, active compounds read low 1.02 | locus YAL030W, strain snc1, active compounds read low 1.01 | locus YBL061C, strain skt5, active compounds read low 1 | locus YBR009C, strain hhf1, active compounds read low 0.993 | locus YBR021W, strain FUR4, active compounds read low 1.06 | locus YBR023C, strain chs3, active compounds read low 0.999 | locus YBR171W, strain sec66, active compounds read low 1.01 | locus YBR229C, strain ROT2, active compounds read low 1 | locus YBR231C, strain swc5, active compounds read low 1.01 | locus YBR279W, strain paf1, active compounds read low 1.02 | locus YCL011C, strain gbp2, active compounds read low 1.01 | locus YCL016C, strain dcc1, active compounds read low 1 | locus YCL029C, strain bik1, active compounds read low 0.953 | locus YCL061C, strain MRC1, active compounds read low 0.98 | locus YCL069W, strain vba3, active compounds read low 1.01 | locus YCR088W, strain abp1, active compounds read low 0.999 | locus YDL005C, strain med2, active compounds read low 0.999 | locus YDL035C, strain GPR1, active compounds read low 0.984 | locus YDL040C, strain nat1, active compounds read low 0.991 | locus YDL074C, strain BRE1, active compounds read low 0.995 | locus YDL101C, strain DUN1, active compounds read low 1 | locus YDL134C, strain PPH21, active compounds read low 1.06 | locus YDL185W, strain tfp1, active compounds read low 0.943 | locus YDL192W, strain arf1, active compounds read low 0.967 | locus YDR001C, strain nth1, active compounds read low 1 | locus YDR069C, strain doa4, active compounds read low 0.992 | locus YDR101C, strain arx1, active compounds read low 0.981 | locus YDR159W, strain sac3, active compounds read low 0.939 | locus YDR162C, strain NBP2, active compounds read low 1.01 | locus YDR195W, strain ref2 1 | locus YDR297W, strain sur2, active compounds read low 1 | locus YDR318W, strain mcm21, active compounds read low 0.981 | locus YDR334W, strain swr1, active compounds read low 1.02 | locus YDR335W, strain msn5, active compounds read low 1.01 | locus YDR388W, active compounds read low 0.969 | locus YDR392W, strain spt3, active compounds read low 0.929 | locus YDR502C, strain sam2, active compounds read low 0.983 | locus YEL003W, strain gim4, active compounds read low 1.01 | locus YEL037C, strain rad23, active compounds read low 1.01 | locus YEL061C, strain CIN8 (second series), active compounds read low 1.01 | locus YEL061C, strain CIN8, active compounds read low 0.99 | locus YER015W, strain faa2, active compounds read low 1.01 | locus YER016W, strain bim1, active compounds read low 1.01 | locus YER110C, active compounds read low 0.978 | locus YER111C, strain swi4, active compounds read low 1 | locus YER155C, strain BEM2 (second series), active compounds read low 1.01 | locus YER155C, strain BEM2, active compounds read low 0.984 | locus YER167W, strain BCK2, active compounds read low 0.957 | locus YFR010W, strain ubp6, active compounds read low 1.01 | locus YGL078C, strain dbp3, active compounds read low 0.977 | locus YGL086W, strain mad1, active compounds read low 0.989 | locus YGL167C, strain pmr1, active compounds read low 1.01 | locus YGL173C, strain kem1, active compounds read low 1.02 | locus YGL227W, strain vid30, active compounds read low 0.999 | locus YGL240W, strain doc1, active compounds read low 1.01 | locus YGL248W, strain PDE1, active compounds read low 1.03 | locus YGL253W, strain hxk2, active compounds read low 1 | locus YGR135W, strain pre9, active compounds read low 0.99 | locus YGR252W, strain gcn5, active compounds read low 1.01 | locus YHR013C, strain ard1, active compounds read low 1.01 | locus YHR027C, strain rpn1, active compounds read low 0.999 | locus YHR030C, strain SLT2, active compounds read low 0.987 and 0.938 | locus YHR079C, strain IRE1 (second series), active compounds read low 0.979 | locus YHR079C, strain IRE1, active compounds read low 0.956 | locus YHR094C, strain hxt1, active compounds read low 0.978 | locus YHR129C, strain ARP1, active compounds read low 0.994 | locus YHR142W, strain chs7, active compounds read low 0.975 | locus YHR200W, strain rpn10, active compounds read low 0.966 | locus YIL066C, strain RNR3, active compounds read low 1.01 | locus YIL073C, strain SPO22, active compounds read low 0.919 | locus YIR030C, strain dcg1, active compounds read low 0.955 | locus YJL092W, strain hpr5, active compounds read low 1.01 | locus YJL095W, strain BCK1 (second series), active compounds read low 1.01 | locus YJL095W, strain BCK1, active compounds read low 1.04 and 0.939 | locus YJL115W, strain asf1, active compounds read low 1.01 | locus YJL129C, strain trk1, active compounds read low 0.956 | locus YJL134W, strain LCB3, active compounds read low 0.991 | locus YJL154C, strain vps35, active compounds read low 1.01 | locus YJL164C, strain tpk1, active compounds read low 0.993 | locus YJL166W, strain qcr8, active compounds read low 1.01 | locus YJL168C, strain set2, active compounds read low 0.997 | locus YJL187C, strain SWE1 (second series), active compounds read low 1.01 | locus YJL187C, strain SWE1, active compounds read low 1 | locus YJR043C, strain POL32, active compounds read low 1.01
active: locus YDR137W, strain rgp1, active compounds read low 0.806
